MazEF act – activators of E. coli MazEF toxin-antitoxin RNase. P0AE70. FAM/BHQ RNA-DNA oligo cleavage fluorescence, 5 h. activation, % at 20 µM. 350,000 tested, 0.32% active; in the data active = activation above about 50%
TcdB GH inh – blocks C. difficile toxin B glycohydrolase activity; P18177; TcdB glycohydrolase enzymatic assay, plate reader; inhibition, % at 9.99 µM; 350,000 tested, 0.24% active; in the data active = inhibition above about 10%
ugtP null kill – compounds lethal to S. aureus RN4220 ugtP deletion mutant | OD600 growth, 16 h | growth inhibition, % (concentration not given with the values) | 330,000 tested, 0.54% active | AID 1259309; in the data active = growth inhibition above about 68%;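 also: plate controls were untreated wells for no effect and antibiotic for full effect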
PfHsp40 rescue – restores yeast growth despite PfHsp40 toxicity; S. cerevisiae expressing PfHsp40, growth rescue, ATP luminescence; growth rescue, % at 12.5 µM; 340,000 tested, 0.68% active; in the data active = growth rescue above about 28%, passing the limit was not always enough; inconclusive = no clear call, values can overlap the other calls;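 also: yeast W303a lacking pdr1 and pdr3 grown in galactose medium; growth measured after three days at 30 °C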
RN4220 kill – S. aureus RN4220 growth inhibition; AID 1259311; inhibition, % (test concentration not listed); OD600, 16 h; 330,000 tested, 0.33% active; in the data active = inhibition above about 85%;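 also: plate controls were untreated cells for no effect and reference antibiotic for full effect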
Mtb hypoxia inh – reduces hypoxia-regulated biosensor signal in M. tuberculosis. M. tuberculosis hypoxia-regulated fluorescent reporter, fluorescence. fluorescence inhibition, % (test concentration not listed). 300,000 tested, 0.1% active. AID 1159583; in the data active = fluorescence inhibition mostly above about 23%, no sharp cut-off; inactive = mostly below about 17%
The depositor's hits bear a star; ? = inconclusive; nt = not tested or not shown. This is a sample that favours compounds with a hit; in the whole collection about 1.3% have one here.

SMILES	MazEF act	TcdB GH inh	ugtP null kill	PfHsp40 rescue	RN4220 kill	Mtb hypoxia inh
COc1ccc(/C=C/C(=O)c2c(O)cc(C)oc2=O)c(OC)c1	3	nt	100*	0	-16	8
COc1ccc(C=NNC(=O)c2cnccn2)cc1O	nt	nt	6	nt	2	17
Cc1cc(CN2CCOCC2)c(O)c(C2(C)CCCCC2)c1	-4	nt	99*	2	7	nt
CO[C@@H]1CN(C)C(=O)c2cc(NC(=O)NC(C)C)ccc2OC[C@@H](C)N(C(=O)CN(C)C)C[C@H]1C	nt	0	nt	nt	nt	nt
C[C@H]1COC2=C1C(=O)C(=O)c1c2ccc2c1CCCC2(C)C	-18	nt	41	72*	8	nt
C[C@@H](NC(=O)C[C@@H]1C=C[C@H](NC(=O)Nc2ccc3c(c2)OCO3)[C@H](CO)O1)c1ccccc1	nt	0	nt	nt	nt	nt
Cn1c(-c2ccc(F)c(F)c2)cc2onc(-c3ccccc3)c2c1=O	1	10*	5	-1	8	3
CC(=O)Nc1ccc(Nc2nc(-c3cc4ccccc4oc3=O)cs2)cc1	63*	0	0	1	1	12
CCC(C)c1ccc(O)c(NC(=S)NC(=O)c2cccnc2)c1 (configuration not stated)	10	1	7	54*	14	-8
O=C(NC(=S)N1CCN(c2ccc(C(F)(F)F)cc2[N+](=O)[O-])CC1)c1cccs1	3	nt	13	122*	21	11
N#C/C(=C\c1ccccc1[N+](=O)[O-])C(=O)NC1CCCCC1	423*	1	12	1	3	-3
CC(Sc1ccc2c(c1)OCCO2)C(=O)Nc1ccc2c(c1)OCO2 (configuration not stated)	3	nt	-1	0	6	-2
CO[C@@H]1CC[C@@H]2CCOc3ccc(C#N)cc3C(=O)N(C)C[C@H](C)C(=O)N(C)C[C@@H]1O2	nt	0	nt	nt	nt	nt
COc1ccc(C=NNC(=O)c2ccccc2NS(=O)(=O)c2cccs2)cc1O	5	0	3	-1	10	6
COC(=O)[C@H]1[C@H](CO)[C@H]2Cn3c(ccc(C4=CCCCC4)c3=O)[C@H]2N1Cc1cccnc1	nt	0	nt	nt	nt	nt
COc1cc(C=Nn2nnnc2Nc2ccccc2)cc(OC)c1OC	nt	nt	9	nt	5	8
CCC(=O)N1CC2(C1)CN(Cc1cccc(OC)c1)[C@@H](CO)c1[nH]c3cc(OC)ccc3c12	nt	0	nt	nt	nt	nt
O=[N+]([O-])c1cc(CN2CCCC2)c2cccnc2c1O	2	nt	nt	11	nt	nt
O=[N+]([O-])c1cnc(Sc2ccncn2)s1	-6	0	100*	20	81	11
COc1ccc(NS(=O)CCCc2ccccc2)cc1 (configuration not stated)	nt	11*	nt	nt	nt	nt
COc1cc(C2SCC(=O)N2CCN2CCCCC2)ccc1O (configuration not stated)	-6	1	-3	0	4	-1
Cc1ccccc1-[n+]1c(-c2ccccc2)cc(-c2ccccc2)cc1-c1ccccc1	14	1	101*	5	100*	nt
Cc1ccc(S(=O)(=O)Nc2ccc3ccccc3c2[N+](=O)[O-])cc1	-1	-5	52	408*	71	7
CO[C@@H]1CN(C)C(=O)c2cc(NC(=O)C3CCCC3)ccc2OC[C@@H](C)N(C)C[C@@H]1C	nt	0	nt	nt	nt	nt
COc1ccc(Cl)cc1NC(=O)COC(=O)/C=C/c1c(C)nn(C2CCS(=O)(=O)C2)c1Cl (configuration not stated)	-2	nt	nt	1	nt	nt
SMILES	MazEF act	TcdB GH inh	ugtP null kill	PfHsp40 rescue	RN4220 kill	Mtb hypoxia inh
CCCCC(=O)NC(c1ccc(N(CC)CC)cc1)c1ccc2cccnc2c1O (configuration not stated)	-4	2	nt	129*	nt	nt
Cc1ccc(NC(=S)Nc2ccc(OC(F)F)c(Cl)c2)cc1Cl	9	1	67	-1	75	3
COc1ccc(-c2cc(C(=O)NNC(=S)NC(=O)c3c(-c4ccccc4)noc3C)[nH]n2)cc1	-9	1	28	287*	26	3
C[C@H]1CN([C@@H](C)CO)C(=O)c2cccc(NC(=O)Nc3cccc4ccccc34)c2O[C@H]1CN(C)S(=O)(=O)c1cn(C)cn1	nt	5	nt	nt	nt	nt
Cc1ccc(C)c(-c2cc(C(=O)NNC(=S)NCC(C)C)c3ccccc3n2)c1	-3	-1	20	82*	17	9
Cn1c(-c2c(N)n(CCc3ccccc3)c3nc4ccccc4nc23)nc2ccccc21	-12	0	-15	-1	-3	-2
CCOC1OC(C(=O)N2CCOCC2)=CC(C(C)(C)C)C1CCCO (configuration not stated)	nt	nt	1	nt	8	20
COc1ccc(-c2ccc(/C=C3/C(=N)N4C(C)=CSC4=NC3=O)o2)c([N+](=O)[O-])c1	68*	nt	98*	0	6	4
CN(c1ccccc1)c1nc(N2CCCC2)nc(-n2ccnc2)n1	-5	nt	1	393*	-9	nt
CCc1cc(-c2n[nH]c(C)c2Oc2ccc(C(C)C)cc2)c(O)cc1O	-6	nt	99*	0	86*	14
Cc1c(N)c(C(C)(C)C)cc(C(C)(C)C)c1[N+](=O)[O-]	2	nt	95*	0	5	8
Oc1ccc(C=Nc2ccc(N3CCOCC3)cc2)c(O)c1	-7	nt	3	2	4	1
Nc1ccc2c3c(cccc13)-c1ccccc1-2	-496	1	85*	0	71	-6
COc1ccc(C=NNC(=O)C(C)n2cnc3ccccc3c2=O)cc1 (configuration not stated)	nt	nt	8	nt	3	2
C[C@H]1CN([C@@H](C)CO)C(=O)c2cc(C#CC3(O)CCCC3)cnc2O[C@H]1CN(C)C(=O)C1CCCCC1	nt	0	nt	nt	nt	nt
CCc1nnc(NC(=O)CSc2nc3cc4c(cc3cc2C)OCCO4)s1	55*	nt	5	-1	5	3
COc1ccc(S(=O)(=O)NCc2cc(=O)n(C)c(=O)n2C)cc1C	11	0	6	41*	2	5
CC[C@@H](C)[C@H](NC(=O)Cc1c(C)c2cc3c(C)coc3c(C)c2oc1=O)C(=O)O	5	-1	-1	1	0	7
O=C(C[n+]1cc(-c2ccc(Cl)cc2)n2c1CCC2)N1c2ccccc2Sc2ccccc21	36	nt	-14	2	11	1
COC(=O)c1c(-c2ccc(OC)cc2)sc2ccc(OC)cc12	1	2	91*	13	0	8
COC(=O)C[C@@H]1CC[C@H]2[C@H](COc3ccc(NC(=O)Nc4ccccc4C)cc3C(=O)N2C)O1	nt	1	nt	nt	nt	nt
CCC(=O)c1cn(CC(=O)Nc2cccc(C)c2)c2ccccc12	0	1	3	-1	2	1
CC(NC(=O)Nc1nnc(C(F)(F)F)s1)(C(F)(F)F)C(F)(F)F	7	nt	83*	-2	74	nt
Cc1ccc(/C=N/Nc2ccc(C(=O)O)cc2)s1	-30	-2	nt	123*	nt	nt
C[C@@]12C(=O)Nc3cc(F)ccc3C(=O)N1C1c3cc(Br)ccc3OCC1C2c1ccccc1 (some centres not stated)	nt	nt	-5	nt	-19	4
Cc1nnc(SCC(=O)NN=Cc2cc(Cl)c(O)c(Cl)c2)s1	nt	nt	3	nt	-4	1
CNC(=O)c1c(NC(=O)C2=COCCO2)sc2c1CCN(C(=O)OC)C2	5	1	97*	1	94*	1
